Data on 38 molecules can be found in PubChem BioAssay (NCI).

Compounds without any hit were thinned out: in the full panel of roughly 83,000, 20% have a hit.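 A percent growth of 40 corresponds to 60% growth inhibition; 0 means no net growth; -100 means all cells died. Active threshold: below 10.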 The source made the active and inactive calls.

The first assay deals with SK-MEL-28 melanoma. Put plainly: NCI-60 one-dose screen, 48 h (100 = growth as untreated, 0 = no growth, -100 = all killed). The note with it: 10 µM unless noted.
Take `Clc1ccc([I+]c2ccc(Cl)cc2Cl)c(Cl)c1`: the growth is 87.3% (inactive).

Take `Cc1ccc(C2=NN(c3ccc(S(N)(=O)=O)cc3)C(c3cn(-c4ccccc4)nc3-c3ccccc3)C2)cc1` (stereo unspecified): the growth was 116% (inactive).

For `N#CC1=C(N)OC2=C(C(=O)CCC2)C1c1ccco1` (stereo unspecified), the growth was 111% (inactive).

As to `COC1=CC(c2ccc[nH]2)=N/C1=C\c1[nH]c(C)c(C(=O)CCCCC(=O)Oc2ccc3c(c2)CCC2C3CC[C@]3(C)[C@@H](O)CC[C@@H]23)c1C` (stereo partly specified), the growth is 81.3% (inactive).

As for `COc1ccc(NC(=O)CSc2nc3ccccc3c(=O)n2Cc2cc(OC)c(OC)c(OC)c2)cc1`, the growth is 94% (inactive).

In the case of `Nc1c(C(=O)Nc2c(Cl)cccc2Cl)sc2nc3c(cc12)CCCCC3`, the growth is 59.2% (inactive).

Turning to `O=C(CN1CCN(c2cc3c(cc2F)c(=O)c(C(=O)O)cn3C2CC2)CC1)Nc1ccc(C(=O)/C=C/c2ccccc2)cc1`, the growth was 85.7% (inactive).

In the case of `COc1cc(/C=C/C(=O)c2ccc(NC(=O)CN3CCN(c4cc5c(cc4F)c(=O)c(C(=O)O)cn5C4CC4)CC3)cc2)cc(OC)c1OC`, the growth is 34% (inactive).

In the case of `NC(=O)c1c(NC(=O)c2ccc(OCC3CCCO3)cc2)sc2c1CCCC2` (stereo unspecified), the growth was 125% (inactive).

As for `COc1ccc(/C=C/C(=O)OCC(=O)NNC(=O)c2ccccc2)cc1OC`, the growth is 125% (inactive).

With `Cc1sc(N=Nc2ccc(N(C)C)cc2)[n+]([O-])c1C`, the growth was 102% (inactive).

In the case of `O=C(/C=C/c1ccccc1)n1c(-c2ccc(Cl)cc2)nc2ccccc21`, the growth is -65.4% (active).

In the case of `COC(=O)[C@H]1[C@H](OC)[C@@H](OC(=O)/C=C/c2ccncc2)CC2CN3CCc4c([nH]c5cc(OC)ccc45)[C@@H]3C[C@@H]21` (stereo partly specified), the growth is 94.5% (inactive).

Consider `O=C1Nc2ccc(Br)cc2C1=N/C=c1\[nH]c(=O)/c(=C/c2ccc(Cl)cc2)s1`, for which the growth was 105% (inactive).

Take `Nc1c(C(=O)Nc2cccc(C(F)(F)F)c2)sc2nc3c(cc12)CCCCC3`: the growth was 20.8% (inactive).

Consider `COc1cc(/C=C2\C=C(c3ccc(F)cc3)N(Cc3ccccc3)C2=O)cc(OC)c1OC`, for which the growth is 94.2% (inactive).

Consider `Clc1nc(Cl)c2ncn(C/C=C/Cn3cnc4c(Cl)nc(Cl)nc43)c2n1`, for which the growth is 98.8% (inactive).

Take `NC(C(=O)O)C(O)c1ccc(OCc2ccccc2)c(OCc2ccccc2)c1` (stereo unspecified): the growth is 110% (inactive).

In the case of `Nc1c(C(=O)Nc2ccccc2)sc2nc3c(cc12)CCC3`, the growth is 80.4% (inactive).

For the molecule `COc1ccc(/C=C/c2cc(N3CCOCC3)c3cc(F)c(F)cc3n2)cc1OC`, the growth was 51.4% (inactive).

In the case of `O=[N+]([O-])c1cccc(-c2cc(-c3cc(Br)ccc3O)[nH]n2)c1`, the growth is 42.1% (inactive).

For the molecule `COC1=CC(c2ccc[nH]2)=N/C1=C\c1[nH]c(C)c(C(=O)CCC(=O)Oc2ccc3c(c2)CCC2C3CC[C@]3(C)[C@@H](O)CC[C@@H]23)c1C` (stereo partly specified), the growth was 41.2% (inactive).

In the case of `COc1ccc(C2=NN(c3ccc(S(N)(=O)=O)cc3)C(c3cn(-c4ccccc4)nc3-c3ccc(Cl)cc3)C2)cc1` (stereo unspecified), the growth was 103% (inactive).

With `COc1cc(CCn2nnc3c(NCCCCO)ncnc32)cc(OC)c1`, the growth was 109% (inactive).

As to `Clc1ccc(-c2nc(-c3ccco3)cn3ccnc23)cc1`, the growth is 102% (inactive).

On to `O=C(c1ccncc1)N1N=C(c2ccc(Cl)cc2)CC1c1c[nH]c2ccccc12` (stereo unspecified), for which the growth is 107% (inactive).

Turning to `COc1ccc(-c2cn[nH]c2-c2cc(OC)c3c(c2)OCCO3)cc1`, the growth was 49.3% (inactive).

`O=S(=O)(c1ccccc1)n1ccc(-c2ccc3c(c2)CCO3)n1`: the growth was 86.2% (inactive).

As to `COC1=CC(c2ccc[nH]2)=N/C1=C\c1[nH]c(C)c(C(=O)CCCCC(=O)NCc2ccccc2)c1C`, the growth was 140% (inactive).

On to `Nc1c(C(=O)Nc2cccc([N+](=O)[O-])c2)sc2nc3c(cc12)C(O)CCC3` (stereo unspecified), for which the growth was 54.9% (inactive).

In the case of `COc1cccc(NC(=O)c2sc3nc4c(cc3c2N)CCCC4)c1`, the growth is 48.9% (inactive).

In the case of `O=C(Nc1cccc(C(F)(F)F)c1)Nc1ccc(OCc2nnc(-c3ccccc3)o2)c(F)c1`, the growth is 62.5% (inactive).

On to `CC(=O)Nc1nc(C(=O)N2N=C(C)/C(=C/c3ccc(Cl)cc3)C2=O)cs1`, for which the growth was 110% (inactive).

With `COc1cc(C(=O)OCCCCCCCCCCC[P+](c2ccccc2)(c2ccccc2)c2ccccc2)ccc1O`, the growth is -66.1% (active).

`O=C(NCCCN1CCN(CCCNC(=O)C2CCCCC2)CC1)C1CCCCC1`: the growth was 99.7% (inactive).

Regarding `COc1cc2c(cc1OC)C1(C)N(CC2)C(=O)OC1(C)C` (stereo unspecified), the growth is 112% (inactive).

Turning to `CCCCCc1c(C)[nH]c(/C=c2\[nH]/c(=C3/C=c4ccccc4=N3)cc2OC)c1C`, the growth was -60.2% (active).

Take `COc1cc(-c2n[nH]nc2-c2ccc3c(c2)OCCO3)cc(OC)c1OC`: the growth was 38.9% (inactive).

In a further assay the test system is SK-MEL-2 melanoma. Described as above. The note with it: 10 µM unless noted.
`Clc1ccc([I+]c2ccc(Cl)cc2Cl)c(Cl)c1`: the growth was 77.4% (inactive).

Turning to `Cc1ccc(C2=NN(c3ccc(S(N)(=O)=O)cc3)C(c3cn(-c4ccccc4)nc3-c3ccccc3)C2)cc1` (stereo unspecified), the growth is 90% (inactive).

With `N#CC1=C(N)OC2=C(C(=O)CCC2)C1c1ccco1` (stereo unspecified), the growth is 97.8% (inactive).

As to `COC1=CC(c2ccc[nH]2)=N/C1=C\c1[nH]c(C)c(C(=O)CCCCC(=O)Oc2ccc3c(c2)CCC2C3CC[C@]3(C)[C@@H](O)CC[C@@H]23)c1C` (stereo partly specified), the growth is 70.5% (inactive).

With `COc1ccc(NC(=O)CSc2nc3ccccc3c(=O)n2Cc2cc(OC)c(OC)c(OC)c2)cc1`, the growth is 93% (inactive).

On to `Nc1c(C(=O)Nc2c(Cl)cccc2Cl)sc2nc3c(cc12)CCCCC3`, for which the growth is 62.8% (inactive).

As to `O=C(CN1CCN(c2cc3c(cc2F)c(=O)c(C(=O)O)cn3C2CC2)CC1)Nc1ccc(C(=O)/C=C/c2ccccc2)cc1`, the growth was 53.7% (inactive).

Turning to `COc1cc(/C=C/C(=O)c2ccc(NC(=O)CN3CCN(c4cc5c(cc4F)c(=O)c(C(=O)O)cn5C4CC4)CC3)cc2)cc(OC)c1OC`, the growth was 30% (inactive).

Regarding `NC(=O)c1c(NC(=O)c2ccc(OCC3CCCO3)cc2)sc2c1CCCC2` (stereo unspecified), the growth is 84.9% (inactive).

With `COc1ccc(/C=C/C(=O)OCC(=O)NNC(=O)c2ccccc2)cc1OC`, the growth is 68.6% (inactive).

Turning to `Cc1sc(N=Nc2ccc(N(C)C)cc2)[n+]([O-])c1C`, the growth was 114% (inactive).

With `O=C(/C=C/c1ccccc1)n1c(-c2ccc(Cl)cc2)nc2ccccc21`, the growth is -36% (active).

As to `COC(=O)[C@H]1[C@H](OC)[C@@H](OC(=O)/C=C/c2ccncc2)CC2CN3CCc4c([nH]c5cc(OC)ccc45)[C@@H]3C[C@@H]21` (stereo partly specified), the growth is 103% (inactive).

Consider `O=C1Nc2ccc(Br)cc2C1=N/C=c1\[nH]c(=O)/c(=C/c2ccc(Cl)cc2)s1`, for which the growth is 99.7% (inactive).

As to `Nc1c(C(=O)Nc2cccc(C(F)(F)F)c2)sc2nc3c(cc12)CCCCC3`, the growth was 39.4% (inactive).

Regarding `COc1cc(/C=C2\C=C(c3ccc(F)cc3)N(Cc3ccccc3)C2=O)cc(OC)c1OC`, the growth was 93.1% (inactive).

In the case of `Clc1nc(Cl)c2ncn(C/C=C/Cn3cnc4c(Cl)nc(Cl)nc43)c2n1`, the growth was 96.5% (inactive).

In the case of `NC(C(=O)O)C(O)c1ccc(OCc2ccccc2)c(OCc2ccccc2)c1` (stereo unspecified), the growth was 104% (inactive).

With `Nc1c(C(=O)Nc2ccccc2)sc2nc3c(cc12)CCC3`, the growth was 86% (inactive).

In the case of `COc1ccc(/C=C/c2cc(N3CCOCC3)c3cc(F)c(F)cc3n2)cc1OC`, the growth is 45% (inactive).

As to `O=[N+]([O-])c1cccc(-c2cc(-c3cc(Br)ccc3O)[nH]n2)c1`, the growth was 24% (inactive).

As to `COC1=CC(c2ccc[nH]2)=N/C1=C\c1[nH]c(C)c(C(=O)CCC(=O)Oc2ccc3c(c2)CCC2C3CC[C@]3(C)[C@@H](O)CC[C@@H]23)c1C` (stereo partly specified), the growth was 1.42% (active).

For the molecule `COc1ccc(C2=NN(c3ccc(S(N)(=O)=O)cc3)C(c3cn(-c4ccccc4)nc3-c3ccc(Cl)cc3)C2)cc1` (stereo unspecified), the growth is 94.7% (inactive).

In the case of `COc1cc(CCn2nnc3c(NCCCCO)ncnc32)cc(OC)c1`, the growth was 124% (inactive).

Regarding `Clc1ccc(-c2nc(-c3ccco3)cn3ccnc23)cc1`, the growth was 100% (inactive).

As to `O=C(c1ccncc1)N1N=C(c2ccc(Cl)cc2)CC1c1c[nH]c2ccccc12` (stereo unspecified), the growth was 83% (inactive).

With `COc1ccc(-c2cn[nH]c2-c2cc(OC)c3c(c2)OCCO3)cc1`, the growth is 9.5% (active).

Regarding `O=S(=O)(c1ccccc1)n1ccc(-c2ccc3c(c2)CCO3)n1`, the growth is 86.5% (inactive).

Consider `COC1=CC(c2ccc[nH]2)=N/C1=C\c1[nH]c(C)c(C(=O)CCCCC(=O)NCc2ccccc2)c1C`, for which the growth is 97.1% (inactive).

Regarding `Nc1c(C(=O)Nc2cccc([N+](=O)[O-])c2)sc2nc3c(cc12)C(O)CCC3` (stereo unspecified), the growth is 26.2% (inactive).

Take `COc1cccc(NC(=O)c2sc3nc4c(cc3c2N)CCCC4)c1`: the growth is 33.7% (inactive).

On to `O=C(Nc1cccc(C(F)(F)F)c1)Nc1ccc(OCc2nnc(-c3ccccc3)o2)c(F)c1`, for which the growth was 67.8% (inactive).

Take `CC(=O)Nc1nc(C(=O)N2N=C(C)/C(=C/c3ccc(Cl)cc3)C2=O)cs1`: the growth was 90.5% (inactive).

Regarding `COc1cc(C(=O)OCCCCCCCCCCC[P+](c2ccccc2)(c2ccccc2)c2ccccc2)ccc1O`, the growth is -32.1% (active).

Consider `O=C(NCCCN1CCN(CCCNC(=O)C2CCCCC2)CC1)C1CCCCC1`, for which the growth is 98% (inactive).

For `COc1cc2c(cc1OC)C1(C)N(CC2)C(=O)OC1(C)C` (stereo unspecified), the growth is 120% (inactive).

On to `CCCCCc1c(C)[nH]c(/C=c2\[nH]/c(=C3/C=c4ccccc4=N3)cc2OC)c1C`, for which the growth is -73.9% (active).

On to `COc1cc(-c2n[nH]nc2-c2ccc3c(c2)OCCO3)cc(OC)c1OC`, for which the growth was 26.6% (inactive).
